# Experimental data: the supplement of paper PMC10849652
# The full data set covers some 7,900 targets. This sample favours those with a hit. About 0.6% of all pairs of compound and target were hits. A number with no mark means an inactive call.
# Compound: COC(=O)[C@H](CCSC)NC(=O)C1=C(C=C(C=C1)NC[C@H](CS)N)C2=CC=CC=C2
# Experiment: log2 fold change, soluble protein after heating vs DMSO (PISA); higher = thermal stabilisation; K562 cells, 10 uM, 30 min; active = over 0.2 and 3.5 SD of the protein, either way, in both replicates (recomputed)
# Outline: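 Values are thermal stability changes relative to control samples and are taken from duplicates. They are stated as log2 fold changes. Before quantification by TMTpro 16plex LC-MS/MS with equalised channel sums, K562 cells at 2×10^6 cells/mL were treated with 10 μM compound for 30 min, heated in aliquots for 3 min across 48°C-58°C, pooled, extracted in PBS with 0.5% NP-40 at 4°C, and centrifuged at 21,000xg for 90 min to give the soluble supernatant.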
# Sequence of UniProt P54803 (P54803 whole entry, looked up): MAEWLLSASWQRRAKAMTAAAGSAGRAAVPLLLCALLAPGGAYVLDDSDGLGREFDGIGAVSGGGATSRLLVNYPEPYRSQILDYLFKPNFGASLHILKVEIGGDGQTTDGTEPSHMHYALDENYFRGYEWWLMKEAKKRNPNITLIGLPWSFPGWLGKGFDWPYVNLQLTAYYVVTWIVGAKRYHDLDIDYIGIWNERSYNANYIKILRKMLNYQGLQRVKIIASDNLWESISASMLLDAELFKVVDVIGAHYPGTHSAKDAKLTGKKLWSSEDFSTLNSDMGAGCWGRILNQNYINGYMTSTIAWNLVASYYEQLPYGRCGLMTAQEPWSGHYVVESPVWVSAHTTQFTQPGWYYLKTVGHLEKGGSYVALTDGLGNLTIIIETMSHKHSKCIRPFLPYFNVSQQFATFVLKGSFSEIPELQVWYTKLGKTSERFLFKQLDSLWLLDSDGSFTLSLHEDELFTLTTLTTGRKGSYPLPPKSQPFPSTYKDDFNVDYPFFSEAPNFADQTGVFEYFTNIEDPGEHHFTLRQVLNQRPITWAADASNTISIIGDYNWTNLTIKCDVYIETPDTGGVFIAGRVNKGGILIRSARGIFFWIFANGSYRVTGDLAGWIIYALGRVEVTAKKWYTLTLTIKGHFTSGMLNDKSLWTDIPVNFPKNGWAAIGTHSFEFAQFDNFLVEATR
# Sequence of UniProt O43427 (O43427 whole entry, looked up): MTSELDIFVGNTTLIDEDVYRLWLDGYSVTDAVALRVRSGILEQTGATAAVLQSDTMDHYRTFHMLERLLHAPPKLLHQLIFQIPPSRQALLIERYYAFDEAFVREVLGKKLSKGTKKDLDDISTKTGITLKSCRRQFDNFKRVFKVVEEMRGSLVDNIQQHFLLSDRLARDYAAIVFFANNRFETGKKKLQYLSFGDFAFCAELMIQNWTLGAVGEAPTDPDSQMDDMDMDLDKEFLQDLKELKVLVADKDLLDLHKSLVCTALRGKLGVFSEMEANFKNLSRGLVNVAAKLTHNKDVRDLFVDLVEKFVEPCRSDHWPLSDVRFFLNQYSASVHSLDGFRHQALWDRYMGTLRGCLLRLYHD
# Sequence of UniProt Q9H4A6 (Q9H4A6 whole entry, looked up): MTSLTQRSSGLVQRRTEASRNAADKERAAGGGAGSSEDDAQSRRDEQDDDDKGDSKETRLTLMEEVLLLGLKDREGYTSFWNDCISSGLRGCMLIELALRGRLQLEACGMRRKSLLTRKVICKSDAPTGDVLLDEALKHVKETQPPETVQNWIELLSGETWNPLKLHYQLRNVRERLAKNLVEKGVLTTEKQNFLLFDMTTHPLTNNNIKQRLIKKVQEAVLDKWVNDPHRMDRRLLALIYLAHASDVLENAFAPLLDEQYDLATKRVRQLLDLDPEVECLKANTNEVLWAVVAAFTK
# Sequence of UniProt Q92769 (Q92769 whole entry, looked up): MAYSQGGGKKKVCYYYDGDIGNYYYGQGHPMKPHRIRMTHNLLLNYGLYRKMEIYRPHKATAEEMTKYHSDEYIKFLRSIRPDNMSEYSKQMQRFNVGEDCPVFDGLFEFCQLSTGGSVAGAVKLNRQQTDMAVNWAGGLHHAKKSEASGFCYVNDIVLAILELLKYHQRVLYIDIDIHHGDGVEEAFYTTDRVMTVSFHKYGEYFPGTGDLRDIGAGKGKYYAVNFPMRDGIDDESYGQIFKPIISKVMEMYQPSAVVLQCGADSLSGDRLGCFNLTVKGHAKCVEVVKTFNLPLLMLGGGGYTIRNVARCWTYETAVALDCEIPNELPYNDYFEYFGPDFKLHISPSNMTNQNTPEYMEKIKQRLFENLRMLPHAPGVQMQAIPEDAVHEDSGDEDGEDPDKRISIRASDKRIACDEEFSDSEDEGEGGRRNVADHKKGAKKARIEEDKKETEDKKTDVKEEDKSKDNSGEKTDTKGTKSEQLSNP
# Sequence of UniProt P52597 (P52597 whole entry, looked up): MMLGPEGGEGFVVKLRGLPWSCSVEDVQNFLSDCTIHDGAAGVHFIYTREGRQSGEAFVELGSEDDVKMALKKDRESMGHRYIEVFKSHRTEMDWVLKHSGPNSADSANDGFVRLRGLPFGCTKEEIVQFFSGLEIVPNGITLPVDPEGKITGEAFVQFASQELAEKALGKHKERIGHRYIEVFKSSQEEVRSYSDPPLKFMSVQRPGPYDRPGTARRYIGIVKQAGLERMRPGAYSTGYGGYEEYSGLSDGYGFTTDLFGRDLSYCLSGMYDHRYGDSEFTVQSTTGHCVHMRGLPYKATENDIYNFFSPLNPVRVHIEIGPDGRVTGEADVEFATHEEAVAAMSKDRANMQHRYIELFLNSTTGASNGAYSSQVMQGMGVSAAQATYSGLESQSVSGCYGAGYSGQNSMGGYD
# Sequence of UniProt O75146 (O75146 whole entry, looked up): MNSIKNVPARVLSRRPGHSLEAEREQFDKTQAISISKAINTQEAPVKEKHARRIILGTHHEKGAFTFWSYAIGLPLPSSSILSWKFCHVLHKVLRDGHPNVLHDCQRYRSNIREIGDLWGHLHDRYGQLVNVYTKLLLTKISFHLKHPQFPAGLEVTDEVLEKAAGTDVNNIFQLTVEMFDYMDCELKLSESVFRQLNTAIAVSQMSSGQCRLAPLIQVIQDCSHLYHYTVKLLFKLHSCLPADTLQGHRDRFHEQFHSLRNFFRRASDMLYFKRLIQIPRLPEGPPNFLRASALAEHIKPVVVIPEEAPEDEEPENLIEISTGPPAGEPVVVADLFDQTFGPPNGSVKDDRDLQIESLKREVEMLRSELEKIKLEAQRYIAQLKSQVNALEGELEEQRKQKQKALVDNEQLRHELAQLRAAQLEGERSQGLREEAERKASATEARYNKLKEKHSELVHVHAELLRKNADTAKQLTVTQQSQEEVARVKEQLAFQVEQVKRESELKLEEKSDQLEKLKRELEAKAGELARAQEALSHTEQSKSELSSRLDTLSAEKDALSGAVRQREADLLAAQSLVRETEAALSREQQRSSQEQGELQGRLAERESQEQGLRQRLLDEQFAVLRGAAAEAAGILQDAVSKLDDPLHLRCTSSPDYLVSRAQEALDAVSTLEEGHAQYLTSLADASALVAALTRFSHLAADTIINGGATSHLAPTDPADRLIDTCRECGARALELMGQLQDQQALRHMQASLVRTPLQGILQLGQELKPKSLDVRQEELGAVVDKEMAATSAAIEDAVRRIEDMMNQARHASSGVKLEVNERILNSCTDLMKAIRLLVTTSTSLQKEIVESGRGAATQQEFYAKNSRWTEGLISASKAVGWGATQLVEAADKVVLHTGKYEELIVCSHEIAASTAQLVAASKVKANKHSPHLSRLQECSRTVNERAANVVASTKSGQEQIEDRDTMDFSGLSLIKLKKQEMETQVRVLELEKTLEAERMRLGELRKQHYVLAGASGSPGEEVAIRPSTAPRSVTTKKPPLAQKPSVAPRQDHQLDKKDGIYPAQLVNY
# Sequence of UniProt Q53R41 (Q53R41 whole entry, looked up): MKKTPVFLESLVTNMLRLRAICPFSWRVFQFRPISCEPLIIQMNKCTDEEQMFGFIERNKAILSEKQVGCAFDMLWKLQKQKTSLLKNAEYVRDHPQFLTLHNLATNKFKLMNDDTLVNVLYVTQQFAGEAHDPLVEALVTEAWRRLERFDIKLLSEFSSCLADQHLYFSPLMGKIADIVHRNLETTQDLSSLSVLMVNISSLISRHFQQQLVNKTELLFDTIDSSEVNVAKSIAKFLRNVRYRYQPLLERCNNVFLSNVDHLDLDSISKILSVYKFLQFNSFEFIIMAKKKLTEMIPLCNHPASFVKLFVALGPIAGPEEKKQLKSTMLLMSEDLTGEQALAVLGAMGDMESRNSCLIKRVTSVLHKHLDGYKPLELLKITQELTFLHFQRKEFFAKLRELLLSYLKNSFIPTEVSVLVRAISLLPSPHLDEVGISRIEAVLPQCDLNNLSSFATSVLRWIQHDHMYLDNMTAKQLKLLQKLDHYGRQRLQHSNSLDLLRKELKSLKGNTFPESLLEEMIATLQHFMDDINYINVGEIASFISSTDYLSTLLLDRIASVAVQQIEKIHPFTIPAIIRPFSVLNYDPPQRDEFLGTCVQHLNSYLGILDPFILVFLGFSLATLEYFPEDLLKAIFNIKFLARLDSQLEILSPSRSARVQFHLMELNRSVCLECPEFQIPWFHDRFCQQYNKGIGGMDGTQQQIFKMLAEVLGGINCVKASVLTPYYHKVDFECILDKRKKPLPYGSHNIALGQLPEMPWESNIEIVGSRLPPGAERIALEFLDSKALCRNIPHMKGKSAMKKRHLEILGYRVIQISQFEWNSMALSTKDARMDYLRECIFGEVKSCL
# Sequence of UniProt P49356 (P49356 whole entry, looked up): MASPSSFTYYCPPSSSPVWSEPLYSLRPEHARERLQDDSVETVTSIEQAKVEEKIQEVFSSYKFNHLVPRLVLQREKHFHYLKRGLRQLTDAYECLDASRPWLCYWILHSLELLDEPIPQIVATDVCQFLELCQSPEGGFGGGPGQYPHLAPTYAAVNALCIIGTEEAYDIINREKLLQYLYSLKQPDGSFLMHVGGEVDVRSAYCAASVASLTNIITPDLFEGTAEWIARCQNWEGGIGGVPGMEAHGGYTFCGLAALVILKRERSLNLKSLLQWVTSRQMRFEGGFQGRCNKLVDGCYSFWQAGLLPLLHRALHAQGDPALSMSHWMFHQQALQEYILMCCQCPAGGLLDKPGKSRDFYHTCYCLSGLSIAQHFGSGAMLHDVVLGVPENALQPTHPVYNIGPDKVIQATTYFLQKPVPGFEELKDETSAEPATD
row,Target,log2 fold change
1,FNTB (UniProt P49356),0.974 (active)
2,GOLPH3 (UniProt Q9H4A6),-0.044
3,GHDC (UniProt Q8N2G8),0.02
4,HDAC2 (UniProt Q92769),-0.006
5,FIBP (UniProt O43427),0.004
6,FERMT3 (UniProt Q86UX7),-0.03
7,HIP1R (UniProt O75146),0.016
8,HNRNPF (UniProt P52597),-0.06
9,HNRNPH2 (UniProt P55795),-0.068
10,GALC (UniProt P54803),-0.005
11,FASTKD1 (UniProt Q53R41),-0.02
